# Laboratory results taken from PubChem BioAssay (EPA / NIEHS).
# Calls of active or inactive are those of the source. How the source made its calls: active means hit-call score of the fitted dose curve at least 0.9, where 1 is the maximum; inactive means score below 0.9.
# Legend:
# [1] = target: CCAAT/enhancer-binding protein beta (Homo sapiens) (UniProt P17676); experiment: ATG_C_EBP_CIS: Attagene CIS-FACTORIAL HepG2 Assay for human CCAAT/Enhancer Binding Protein (C/EBP) beta (AID 2282927); details: HepG2 Attagene cis-factorial transcription factor reporter; actives raise or lower the signal
# Method in brief: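 Endogenous transcription factor activity in human liver HepG2 cells is inferred from induction of a CEBPB-linked reporter mRNA. Exposure lasts 24 h; activity is fitted in both directions relative to DMSO.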
# [2] = ATG_CMV_CIS: Attagene CIS-FACTORIAL HepG2 Assay for human CMV (Internal Marker) (AID 2282928); details: HepG2 CMV promoter reporter, transcription factor profiling; actives raise or lower the signal;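 further: endpoint acts as a background internal control marker rather than a target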
# Method in brief: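 Readout: fluorescent reporter cDNA fragments separated by capillary electrophoresis after RT-PCR and HpaI cut. Cells: HepG2 carrying transfected cis-promoter reporter constructs, dosed 24 h. Endpoint serves as background internal-marker control, fit bidirectionally versus DMSO.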
# [3] = ATG_DR4_LXR_CIS: Attagene CIS-FACTORIAL HepG2 Assay for human Liver X Receptor (LXR), DR4 submotif (AID 2282929); details: HepG2 Attagene DR4 cis-reporter, mRNA transcription; actives raise or lower the signal
# Method in brief: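 DR4 cis-reporter in HepG2, 24 h exposure. Detection: RT-PCR, 6-FAM labelling, CE fragment analysis. Endpoint fitted bidirectionally, DMSO = baseline.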
# [4] = target: Aryl hydrocarbon receptor (Homo sapiens) (UniProt P35869); experiment: ATG_Ahr_CIS: Attagene CIS-FACTORIAL HepG2 Assay for human Aryl Hydrocarbon Receptor (Ahr) (AID 2282930); details: HepG2 AhR cis-factorial reporter transcription; actives raise or lower the signal
# Method in brief: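 Transient MRTU transfection of HepG2 → 24 h compound exposure → total RNA, oligo(dT) RT → PCR, 6-FAM extension, HpaI cut → CE fluorescence. DMSO = baseline; bidirectional curve fit.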
# [5] = ATG_AP_1_CIS: Attagene CIS-FACTORIAL HepG2 Assay for human Activator Protein 1 (AP-1) (AID 2282931); details: HepG2 Attagene cis-factorial AP-1 reporter mRNA; actives raise or lower the signal
# Method in brief: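 Cis-regulated reporter units transiently expressed in HepG2 report endogenous transcription-factor activity. Signal: reporter mRNA at 24 h, via RT-PCR and fluorescent capillary electrophoresis. Endpoint derived by bidirectional fitting, DMSO as negative control.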
# [6] = ATG_AP_2_CIS: Attagene CIS-FACTORIAL HepG2 Assay for human Activator Protein 2 (AP-2) (AID 2282932); details: HepG2 AP-2 cis-reporter, Attagene transcription factor profiling; actives raise or lower the signal
# Method in brief: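 Transiently transfected HepG2 cells are exposed to chemical for 24 h. Reporter transcripts are then measured as fluorescence following RT-PCR and capillary separation, and gain- or loss-of-signal is fitted relative to DMSO.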
# [7] = ATG_BRE_CIS: Attagene CIS-FACTORIAL HepG2 Assay for human Bone Morphogenetic Protein (BMP) Response Element (BRE) (AID 2282933); details: HepG2 BMP response element reporter, Attagene transcription factor profiling; actives raise or lower the signal
# Method in brief: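 Read-out: reporter mRNA induction quantified by RT-PCR and capillary electrophoresis after 24 h chemical exposure of transfected HepG2 cells. Endogenous factor activity on the BMP response element; gain or loss fitted against DMSO baseline.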
# [8] = target: Retinoic acid receptor alpha (Homo sapiens) (UniProt P10276); experiment: ATG_DR5_RAR_CIS: Attagene CIS-FACTORIAL HepG2 Assay for human Retinoic Acid Receptor Alpha (RARE), DR5 submotif (AID 2282934); details: HepG2 Attagene cis-factorial RARE DR5 reporter, mRNA; actives raise or lower the signal
# Method in brief: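 Transient MRTU transfection of HepG2; 24 h compound treatment; TriZol RNA, oligo(dT) RT, PCR, FAM labelling, capillary electrophoresis. Bidirectional fit vs DMSO. Endogenous TF activity at DR5 RARE.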
# [9] = target: Transcription factor E2F1 (Homo sapiens) (UniProt Q01094); experiment: ATG_E2F_CIS: Attagene CIS-FACTORIAL HepG2 Assay for human E2F Transcription Factor 1 (AID 2282935); details: HepG2 Attagene cis-reporter, E2F reporter RNA transcripts; actives raise or lower the signal
# Method in brief: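 Fluorescent RT-PCR products, digested with HpaI for 2 h at 37 C, are separated by capillary electrophoresis. Source RNA comes from transfected HepG2 cultures treated for 24 h.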
# [10] = ATG_E_Box_CIS: Attagene CIS-FACTORIAL HepG2 Assay for human Enhancer Box (E-box) (AID 2282936); details: HepG2 E-box cis-reporter transcription, actives raise or lower the signal
# Method in brief: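 Fluorescent reporter fragments separated by capillary electrophoresis gave the signal; mRNA came from HepG2 cells transfected with cis-element reporters and treated 24 h. Curves fitted bidirectionally relative to DMSO controls.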
# [11] = ATG_M_61_CIS: Attagene CIS-FACTORIAL HepG2 Assay for M61 Transcription Factor (Internal Marker) (AID 2282937); details: HepG2 Attagene CIS-FACTORIAL M61 internal marker reporter; actives raise or lower the signal
# Method in brief: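 Background-control endpoint: HepG2 cells with cis-regulated reporter constructs, 24 h exposure, reporter mRNA detected via fluorescent primer extension and capillary electrophoresis; values from bidirectional fitting with DMSO baseline.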
# [12] = ATG_EGR_CIS: Attagene CIS-FACTORIAL HepG2 Assay for human Early Growth Response 1 (EGR1) (AID 2282938); details: HepG2 Attagene CIS-FACTORIAL EGR reporter mRNA; actives raise or lower the signal
# Method in brief: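 Endpoint derived by bidirectional fitting versus DMSO vehicle. Method: cis-promoter reporter units transfected into HepG2, 24 h dosing, RNA isolation, RT-PCR with 6-FAM primer extension and HpaI digestion, then capillary electrophoresis fluorescence detection.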
# [13] = ATG_M_19_CIS: Attagene CIS-FACTORIAL HepG2 Assay for M19 Transcription Factor (Internal Marker) (AID 2282939); details: HepG2 Attagene CIS-FACTORIAL M19 internal marker reporter; actives raise or lower the signal
# Method in brief: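 Readout: fluorescent reporter-transcript fragments by capillary electrophoresis after RT-PCR. Human HepG2 liver cells carried transfected MRTU constructs reporting endogenous transcription-factor activity; exposure 24 h. Gain or loss of signal fitted relative to DMSO.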
# [14] = ATG_Ets_CIS: Attagene CIS-FACTORIAL HepG2 Assay for human Erythroblast Transformation Specific (ETS) (AID 2282941); details: HepG2 ETS cis-reporter transcription, actives raise or lower the signal
# Method in brief: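 RT-PCR/capillary electrophoresis fluorescence read-out of reporter mRNA; HepG2 transient multi-reporter transfection; 24 h compound exposure; gain or loss of signal fitted bidirectionally relative to DMSO.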
# [15] = target: Hepatocyte nuclear factor 3-beta (Homo sapiens) (UniProt Q9Y261); experiment: ATG_FoxA2_CIS: Attagene CIS-FACTORIAL HepG2 Assay for human Forkhead box A2 (FOXA2) (AID 2282942); details: HepG2 cis-reporter transcription factor activity, 24 h; actives raise or lower the signal
# Method in brief: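 Measured: reporter mRNA induction or loss in HepG2 transiently carrying multiple cis-regulated reporter units, 24 h after dosing. Quantified by RT-PCR plus capillary electrophoresis, normalised to DMSO.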
# [16] = ATG_FoxO_CIS: Attagene CIS-FACTORIAL HepG2 Assay for human Forkhead box O (FoxO) (AID 2282943); details: HepG2 Attagene cis-reporter, FoxO element, mRNA; actives raise or lower the signal
# Method in brief: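 HepG2, transient MRTU transfection (cis element, endogenous TFs). Dose 24 h. TriZol RNA → oligo(dT) RT → PCR → 6-FAM primer extension → HpaI cut → CE. Gain/loss vs DMSO.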
# [17] = ATG_GATA_CIS: Attagene CIS-FACTORIAL HepG2 Assay for human GATA Binding Protein (AID 2282944); details: HepG2 GATA cis-element reporter, Attagene multiplex mRNA; actives raise or lower the signal
# Method in brief: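 Read-out: fluorescent reporter mRNA fragments resolved by capillary electrophoresis after RT-PCR. Human liver HepG2 cells carried transiently transfected cis-regulated reporter constructs; chemicals incubated 24 h; gain or loss of signal fitted relative to DMSO.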
# [18] = ATG_GLI_CIS: Attagene CIS-FACTORIAL HepG2 Assay for human Zinc Finger Protein GLI1 (AID 2282945); details: HepG2, Attagene cis-factorial reporter mRNA, GLI element; actives raise or lower the signal
# Method in brief: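 Bidirectional curve fits relative to DMSO, using reporter mRNA levels from RT-PCR plus capillary electrophoresis. Cells were HepG2 transiently carrying cis-regulated reporter constructs, harvested 24 h after dosing.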
# [19] = ATG_ERE_CIS: Attagene CIS-FACTORIAL HepG2 Assay for Estrogen Response Element (ERE) (AID 2282940); details: HepG2 ERE cis-reporter, Attagene RNA transcript; actives raise or lower the signal
# Method in brief: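 Readout: reporter mRNA induction by RT-PCR, FAM-labelled primer extension, HpaI digestion and capillary electrophoresis, 24 h after dosing transfected HepG2 cells. Endogenous transcription factors act on cis-element-regulated reporters. Gain or loss fitted against DMSO.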
# Chain of Aryl hydrocarbon receptor (Homo sapiens) (P35869 whole entry, looked up): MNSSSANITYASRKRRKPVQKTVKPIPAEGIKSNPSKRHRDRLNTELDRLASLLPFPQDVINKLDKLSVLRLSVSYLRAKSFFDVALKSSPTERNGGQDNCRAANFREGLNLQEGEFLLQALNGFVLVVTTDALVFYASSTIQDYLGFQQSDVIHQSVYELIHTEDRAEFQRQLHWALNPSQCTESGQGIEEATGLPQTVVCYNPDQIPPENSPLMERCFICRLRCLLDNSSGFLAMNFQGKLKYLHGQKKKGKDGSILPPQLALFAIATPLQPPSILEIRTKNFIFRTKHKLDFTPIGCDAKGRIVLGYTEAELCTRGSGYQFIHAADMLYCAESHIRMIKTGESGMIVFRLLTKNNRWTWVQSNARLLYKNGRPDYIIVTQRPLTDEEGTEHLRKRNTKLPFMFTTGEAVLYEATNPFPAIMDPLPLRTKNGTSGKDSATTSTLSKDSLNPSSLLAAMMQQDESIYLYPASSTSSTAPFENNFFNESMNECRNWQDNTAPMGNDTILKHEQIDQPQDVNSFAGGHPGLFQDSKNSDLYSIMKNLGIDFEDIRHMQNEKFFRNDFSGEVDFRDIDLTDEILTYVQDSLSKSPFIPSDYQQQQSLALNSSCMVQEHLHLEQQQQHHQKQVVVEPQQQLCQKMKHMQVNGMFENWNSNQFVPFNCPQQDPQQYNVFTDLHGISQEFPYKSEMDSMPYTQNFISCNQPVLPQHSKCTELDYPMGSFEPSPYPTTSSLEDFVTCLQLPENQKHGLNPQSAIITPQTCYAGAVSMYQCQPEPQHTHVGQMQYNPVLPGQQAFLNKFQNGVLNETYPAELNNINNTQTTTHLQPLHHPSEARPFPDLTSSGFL
# Chain of Transcription factor E2F1 (Homo sapiens) (Q01094 whole entry, looked up): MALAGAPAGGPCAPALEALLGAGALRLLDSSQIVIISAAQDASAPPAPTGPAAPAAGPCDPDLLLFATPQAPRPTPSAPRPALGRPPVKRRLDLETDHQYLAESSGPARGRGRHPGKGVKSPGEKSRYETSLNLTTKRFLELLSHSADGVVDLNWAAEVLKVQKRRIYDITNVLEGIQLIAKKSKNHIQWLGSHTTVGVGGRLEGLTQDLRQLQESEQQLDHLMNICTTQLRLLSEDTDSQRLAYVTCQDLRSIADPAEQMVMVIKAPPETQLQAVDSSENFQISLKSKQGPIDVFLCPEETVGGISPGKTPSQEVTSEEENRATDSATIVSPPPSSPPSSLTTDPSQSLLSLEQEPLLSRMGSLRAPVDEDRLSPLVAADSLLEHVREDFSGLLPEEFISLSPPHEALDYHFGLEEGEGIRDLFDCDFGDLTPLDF
# Chain of Retinoic acid receptor alpha (Homo sapiens) (P10276 whole entry, looked up): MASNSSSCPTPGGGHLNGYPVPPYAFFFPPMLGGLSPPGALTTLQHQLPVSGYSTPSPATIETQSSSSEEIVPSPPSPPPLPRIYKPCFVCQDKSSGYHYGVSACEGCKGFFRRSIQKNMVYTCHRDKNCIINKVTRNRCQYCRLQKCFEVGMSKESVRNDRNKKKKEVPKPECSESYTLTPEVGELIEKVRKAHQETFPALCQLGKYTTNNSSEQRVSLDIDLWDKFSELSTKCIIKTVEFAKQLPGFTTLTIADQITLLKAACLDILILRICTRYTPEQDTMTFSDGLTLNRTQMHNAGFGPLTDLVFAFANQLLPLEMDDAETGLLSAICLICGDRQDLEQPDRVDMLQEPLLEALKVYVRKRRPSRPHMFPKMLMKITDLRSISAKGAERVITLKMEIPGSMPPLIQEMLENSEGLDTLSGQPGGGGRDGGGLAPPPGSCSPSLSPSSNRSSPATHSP
# Chain of Hepatocyte nuclear factor 3-beta (Homo sapiens) (Q9Y261 whole entry, looked up): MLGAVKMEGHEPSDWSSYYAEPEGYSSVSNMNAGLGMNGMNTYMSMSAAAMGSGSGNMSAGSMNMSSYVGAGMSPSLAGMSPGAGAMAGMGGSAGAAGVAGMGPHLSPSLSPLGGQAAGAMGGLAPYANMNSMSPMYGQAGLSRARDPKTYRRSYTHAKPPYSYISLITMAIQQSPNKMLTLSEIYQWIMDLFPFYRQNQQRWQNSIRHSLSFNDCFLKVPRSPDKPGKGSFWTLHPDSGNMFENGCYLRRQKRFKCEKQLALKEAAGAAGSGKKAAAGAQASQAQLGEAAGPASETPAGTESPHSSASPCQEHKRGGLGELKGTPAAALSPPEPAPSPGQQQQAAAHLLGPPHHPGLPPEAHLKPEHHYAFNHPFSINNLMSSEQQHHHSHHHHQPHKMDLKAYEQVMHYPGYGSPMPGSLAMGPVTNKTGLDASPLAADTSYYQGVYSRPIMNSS
# Chain of CCAAT/enhancer-binding protein beta (Homo sapiens) (P17676 whole entry, looked up): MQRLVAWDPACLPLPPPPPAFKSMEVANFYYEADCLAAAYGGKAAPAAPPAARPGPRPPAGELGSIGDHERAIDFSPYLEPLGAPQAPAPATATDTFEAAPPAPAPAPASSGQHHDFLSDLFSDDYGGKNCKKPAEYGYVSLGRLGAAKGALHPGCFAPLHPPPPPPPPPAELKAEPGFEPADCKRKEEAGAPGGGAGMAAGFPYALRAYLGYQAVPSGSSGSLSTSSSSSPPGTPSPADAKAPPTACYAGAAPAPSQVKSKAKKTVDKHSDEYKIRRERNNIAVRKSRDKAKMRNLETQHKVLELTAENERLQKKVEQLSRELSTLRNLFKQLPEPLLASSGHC
structure (smiles),measurement,setting,value
CCCCCCCC(=O)OCCCCCC,outcome,[1],inactive
same,outcome,[2],inactive
same,outcome,[3],inactive
same,outcome,[4],inactive
same,outcome,[5],inactive
same,outcome,[6],inactive
same,outcome,[7],inactive
same,outcome,[8],inactive
same,outcome,[9],inactive
same,outcome,[10],inactive
same,outcome,[11],inactive
same,outcome,[12],inactive
same,outcome,[13],inactive
same,outcome,[14],inactive
same,outcome,[15],inactive
same,outcome,[16],inactive
same,outcome,[17],inactive
same,outcome,[18],inactive
COc1cc(C(C)C)ccc1C,outcome,[1],inactive
same,outcome,[2],inactive
same,outcome,[3],inactive
same,outcome,[4],inactive
same,outcome,[5],inactive
same,outcome,[6],inactive
same,outcome,[7],inactive
same,outcome,[9],inactive
same,outcome,[10],inactive
same,outcome,[11],inactive
same,outcome,[12],inactive
same,outcome,[13],inactive
same,outcome,[14],inactive
same,outcome,[15],inactive
same,outcome,[16],inactive
same,outcome,[18],inactive
COC(C)(C)CCCC(C)CC=O (stereo not given),outcome,[1],inactive
same,outcome,[2],inactive
same,outcome,[3],inactive
same,outcome,[4],inactive
same,outcome,[5],inactive
same,outcome,[6],inactive
same,outcome,[7],inactive
same,outcome,[9],inactive
same,outcome,[10],inactive
same,outcome,[11],inactive
same,outcome,[12],inactive
same,outcome,[13],inactive
same,outcome,[14],inactive
same,outcome,[15],inactive
same,outcome,[16],inactive
same,outcome,[17],inactive
same,outcome,[18],inactive
CC(C)C[C@H](NC(=O)OCC1c2ccccc2-c2ccccc21)C(=O)O,outcome,[1],inactive
same,outcome,[2],inactive
same,outcome,[3],inactive
same,outcome,[4],inactive
same,outcome,[6],inactive
same,outcome,[7],inactive
same,outcome,[8],inactive
same,outcome,[9],inactive
same,outcome,[10],inactive
same,outcome,[11],inactive
same,outcome,[12],inactive
same,outcome,[13],inactive
same,outcome,[14],inactive
same,outcome,[15],inactive
same,outcome,[16],inactive
same,outcome,[18],inactive
CCC(Cl)C(Cl)C(Cl)CC(Cl)C(Cl)C(C)Cl (stereo not given),outcome,[1],inactive
same,AC50,[2],47.7 µM (active)
same,AC50,[3],9.99 µM (active)
same,outcome,[4],inactive
same,AC50,[5],55.7 µM (active)
same,outcome,[6],inactive
same,AC50,[7],116 µM (active)
same,outcome,[8],inactive
same,outcome,[9],inactive
same,AC50,[10],83.9 µM (active)
same,outcome,[11],inactive
same,outcome,[12],inactive
same,outcome,[13],inactive
same,outcome,[14],inactive
same,outcome,[15],inactive
same,outcome,[16],inactive
same,outcome,[17],inactive
same,outcome,[18],inactive
CCN(CCC#N)c1ccc(N=Nc2ccc([N+](=O)[O-])cc2)cc1,outcome,[1],inactive
same,outcome,[2],inactive
same,outcome,[3],inactive
same,outcome,[4],inactive
same,outcome,[5],inactive
same,outcome,[6],inactive
same,outcome,[7],inactive
same,outcome,[8],inactive
same,outcome,[9],inactive
same,outcome,[10],inactive
same,outcome,[11],inactive
same,outcome,[12],inactive
same,outcome,[13],inactive
same,outcome,[15],inactive
same,outcome,[16],inactive
same,outcome,[18],inactive
CC[N+](C)(CC)CC,outcome,[1],inactive
same,outcome,[2],inactive
same,outcome,[3],inactive
same,outcome,[4],inactive
same,outcome,[5],inactive
same,outcome,[6],inactive
same,outcome,[7],inactive
same,outcome,[8],inactive
same,outcome,[10],inactive
same,outcome,[11],inactive
same,outcome,[12],inactive
same,outcome,[13],inactive
same,outcome,[14],inactive
same,outcome,[15],inactive
same,outcome,[16],inactive
same,outcome,[17],inactive
same,outcome,[18],inactive
CCCC(=O)C(CC)Sc1ccoc1C (stereo not given),outcome,[1],inactive
same,outcome,[2],inactive
same,outcome,[3],inactive
same,outcome,[4],inactive
same,AC50,[5],26.5 µM (active)
same,outcome,[6],inactive
same,outcome,[7],inactive
same,outcome,[9],inactive
same,outcome,[10],inactive
same,outcome,[11],inactive
same,outcome,[12],inactive
same,AC50,[19],88.9 µM (active)
same,outcome,[14],inactive
same,outcome,[15],inactive
same,outcome,[16],inactive
same,outcome,[17],inactive
same,outcome,[18],inactive
CCCCCCCCN1CCCC1=O,outcome,[1],inactive
same,outcome,[2],inactive
same,outcome,[3],inactive
same,outcome,[4],inactive
same,outcome,[5],inactive
same,outcome,[6],inactive
same,outcome,[7],inactive
same,outcome,[8],inactive
same,outcome,[9],inactive
same,outcome,[10],inactive
same,outcome,[11],inactive
same,outcome,[12],inactive
same,outcome,[13],inactive
same,outcome,[15],inactive
same,outcome,[16],inactive
same,outcome,[17],inactive
same,outcome,[18],inactive
CCc1ccc(O)cc1,outcome,[1],inactive
same,outcome,[2],inactive
same,outcome,[3],inactive
same,AC50,[4],68.7 µM (active)
same,outcome,[5],inactive
same,outcome,[6],inactive
same,outcome,[7],inactive
same,outcome,[8],inactive
same,outcome,[9],inactive
same,outcome,[10],inactive
same,outcome,[11],inactive
same,outcome,[12],inactive
same,outcome,[13],inactive
same,outcome,[14],inactive
same,outcome,[15],inactive
same,outcome,[16],inactive
same,outcome,[17],inactive
same,outcome,[18],inactive
